Measurements: the supplement of paper PMC6555819

Each sequence was assayed on PXR homodimer (NR concentration 270 nM) (assay: PBM binding z-score (relative to random genomic background probes); higher = stronger binding; sequences stand for … in GC…GCGATTGACAGCGTAGAATGAAGG).
Method in brief: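 Regression normalization was applied to scanned fluorescence from custom Agilent 4×180K protein-binding microarrays. Before scanning, arrays were incubated 1 h with ligand-free nuclear receptor dimers, and binding was detected with antibodies against each partner (one per run). Binding z-scores use the random background probes as reference.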

Sequence | PBM binding z-score
TAGCCTAGGTCATGGGCTAGTATACCACGCGAAC | -0.606
TCAGACAGGTGATGGTAACTCAGGTACGCAGTCG | 0.496
GTACCAAGGAGAATAGGTCGTTGATGAGTAGGCG | -0.146
TATCCTAGGTCATGGGCCAGTATACCACGCGAAC | 0.762
CGAACTAGGTCATTGAGAGGACAGTGAATAGTAA | 0.174
TTACCAAGGTGAGCTGAGGTCGTTGATCCAACTC | 0.329
TTACCAAGGTTAGCTGAGGTCGTTGATCCAACTC | 1.46
CCTTACGGGTCACAGACAGGTTATAGCATTTGGA | 0.387
TCGAGTAGGTTAGTCGGGGCAATCAGCCAACATA | -0.459
GCTTGTAGAACAAGGTTAAGAAAGACTAAGCTAA | -0.338
TCATAGAGGTAATACAGGTGAAAGTCGGCATCTA | -0.0711
GCTGCTAAGTCAGGTTGGTCAGCTAACGGGTACG | -0.643
CGTCCAAGGTCAGAAGGTCAGTGAAAGCGACGTG | 0.822
TCTATTAGTTGAAGGGCAACCGGCGAGTCCGTTT | 0.705
ATCTCTAGGTTACCAAGTTCAGTGAATGCCGAAC | 4.37
CGTCCAAGGTCAATGCTAGGTCCGTGAAAGCATT | 0.579
CTACCAAGGGGAACAAGGTCGTTGATTACTATTC | 1.29
CCTTACGGGCCACTGACAGGTTATAGCATTTGGA | -0.0803
TCAAGTTGGTCAAAGGTCACACACTCGAAATGCG | 1.87
TCTATTAGTTGATTGGGGCAACCGAAACAGCGGA | 0.783
ATATGTAGGTTACATCCGTGTCATTCAGGCTATG | 0.202
GCAGACCGGTGAAACGCAGGTAACTCAGGGTGGC | -1.17
